AMA1 RON2 block – disrupts binding of P. falciparum AMA1 to RON2; 360,000 compounds, 0.2% hits; AID 720542; Potency, µM (doses to about 58.2 µM), most hits filed as inhibitors; AlphaScreen AMA1-biotinylated RON2 peptide binding; note: nearly all actives have a fitted effect of over 45% in size
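AMA1 (3D7) with his tag at 25 nM final met compounds first, then biotinylated RON2 peptide at 25 nM; detection used donor plus acceptor beads, 10 µg/mL apiece, read by AlphaScreen after 30 min at room temperature.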
AmpC inh no detg – blocks E. coli AmpC beta-lactamase in detergent-free assay; 330,000 compounds, 0.52% hits; AmpC nitrocefin hydrolysis, absorbance 480 nm, 0.0001% Triton; P00811; Potency, µM (series often up to 57.1 µM), usual class: inhibitors; note: nearly all actives have a fitted effect of over 20% in size
Target sequence (P00811 whole entry, looked up): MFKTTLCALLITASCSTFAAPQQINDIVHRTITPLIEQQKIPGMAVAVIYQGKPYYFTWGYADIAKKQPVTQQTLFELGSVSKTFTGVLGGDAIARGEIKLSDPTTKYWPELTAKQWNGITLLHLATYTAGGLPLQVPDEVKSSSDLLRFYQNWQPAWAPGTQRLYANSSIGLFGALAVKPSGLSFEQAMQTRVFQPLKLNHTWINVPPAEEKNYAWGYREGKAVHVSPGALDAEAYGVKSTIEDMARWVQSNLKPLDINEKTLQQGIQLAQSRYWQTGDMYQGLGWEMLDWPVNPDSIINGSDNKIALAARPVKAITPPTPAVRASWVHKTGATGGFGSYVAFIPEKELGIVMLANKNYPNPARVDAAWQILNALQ
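20 mM phosphate pH 7.0 + 0.01% (detergent screen) or 0.0001% Triton X-100; 5.3 nM AmpC reagent; cpd preinc 15 min RT; nitrocefin (800 uM stock) to start; A480 q20 s × 4 min; Activity was normalised to no-enzyme and no-compound control wells.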
MARV entry inh – blocks Marburg virus binding to or entry into cells | Marburg virus pseudotyped entry inhibition, cell reporter | Potency, µM (titrated, usually from 37.8 µM), actives largely listed as inhibitors | 300,000 compounds, 1.8% hits; calls by dose curve; tested in HEK293 cells
AmpC detergent – inhibitors of E. coli AmpC beta-lactamase with detergent | Potency, µM (doses to about 114 µM), hits mostly inhibitors | AmpC hydrolysis of nitrocefin, absorbance 480 nm, 0.01% Triton | 370,000 compounds, 0.041% hits | P00811; note: nearly all actives have a fitted effect of over 25% in size
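AmpC (5.3 nM in the dispensed reagent) in 20 mM phosphate pH 7.0 with 0.01% (detergent screen) or 0.0001% Triton X-100 was preincubated with compounds for 15 min at room temperature. Nitrocefin was then added from an 800 uM solution, and hydrolysis was followed at 480 nm.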
Lassa entry inh – blocks Lassa virus binding to or entry into cells. Lassa virus pseudotype entry inhibition, cell reporter. AID 540256. 300,000 compounds, 1.2% hits. Potency, µM (series often up to 37.9 µM), actives largely listed as inhibitors; calls by dose curve; tested in HEK293 cells; note: nearly all actives have a fitted effect of over 50% in size
Each line names hits and unclear results; the compound was inactive in the other large screens; ! = not confirmed by another sample. The list is not random: actives were taken first. Their share in the collection is about 2.3%. Unless noted, calls come from the whole dose curve; as a rule, active = well fitted curve in the direction sought with a large enough effect; inconclusive = small, poorly fitted or top-dose-only effect, or another doubt; inactive = no such curve, though single readings can be large; an effect the other way counts as inactive or inconclusive.

Cc1ccc(C2(c3ccc(C)cc3)CC2C(=O)Nc2ccc([N+](=O)[O-])cc2O)cc1 (stereo not given)	AMA1 RON2 block inconclusive, MARV entry inh inconclusive, Lassa entry inh 13µM
Cc1ccc(C(=O)O/N=C(\N)c2ccccn2)cc1	MARV entry inh inconclusive, Lassa entry inh inconclusive
CC(C)Nc1oc(-c2ccccc2)nc1-c1ccc(C(F)(F)F)cc1	none (no result: AMA1 RON2 block, AmpC inh no detg, AmpC detergent, Lassa entry inh)
O=C(c1ccc2c(c1)CCN2S(=O)(=O)c1ccccc1)N1CCN(c2ccc(F)cc2)CC1	none
O=C(Cn1cc(SCc2ccc(F)cc2)c2ccccc21)N1CCCCC1	AmpC detergent inconclusive (no result: AMA1 RON2 block, AmpC inh no detg, MARV entry inh)
CCN1CCN(c2ccc(S(=O)(=O)N3CCCCC3)cc2NC(=O)/C=C/c2ccc([N+](=O)[O-])cc2)CC1	MARV entry inh inconclusive
COc1ccc(C2c3sc(=O)[nH]c3SC3C(=O)N(c4ccccc4)C(=O)C32)cc1 (stereo not given)	AmpC inh no detg inconclusive, AmpC detergent inconclusive (no result: Lassa entry inh)
CC[n+]1c(C=C2C=C(C)OC(C)=C2)sc2ccccc21	MARV entry inh inconclusive, Lassa entry inh 5µM
CCOC(=O)c1ccc(CN(Cc2ccc(F)cc2)S(=O)(=O)c2ccc(F)c(C(=O)Nc3cc(Cl)ccc3OC)c2)cc1	Lassa entry inh inconclusive (no result: AMA1 RON2 block, AmpC inh no detg, MARV entry inh)
Cc1ccc(/C=C2/SC(=S)N(CCCC(=O)Nc3ccc(O)cc3)C2=O)cc1	MARV entry inh inconclusive, Lassa entry inh inconclusive
S=c1[nH]nc(Nc2cccc3ccccc23)s1	AmpC inh no detg 28µM
CC1=NC(=O)C(C#N)C=C1c1ccncc1 (stereo not given)	none (no result: AMA1 RON2 block, AmpC inh no detg, AmpC detergent, Lassa entry inh)
O=C(NN=Cc1ccc(N(CCCl)CCCl)cc1)c1cccnc1	MARV entry inh 5.6µM, Lassa entry inh inconclusive (no result: AmpC inh no detg, AmpC detergent)
COc1cccc(/C=N/NC(=O)c2ccccc2)c1OS(=O)(=O)c1ccccc1	AmpC inh no detg 32µM
c1ccc(Nc2c3c(nc4ccccc24)CCC3)cc1	MARV entry inh inconclusive
O=C1NC[C@H](Cc2ccccc2)N(C[C@@H]2CCCN2C[C@H](Cc2ccc(O)cc2)N2C[C@H](Cc3ccc(O)cc3)N(CCc3ccccc3)C(=O)C2=O)C1=O	none (no result: AmpC inh no detg, MARV entry inh, AmpC detergent, Lassa entry inh)
Cc1ccc(NC(=O)c2noc3c2CCCCC3)cc1	MARV entry inh inconclusive, Lassa entry inh 15µM
Cc1ccc(S(=O)(=O)c2cc3ccccc3oc2=Nc2ccc3c(c2)OCCO3)cc1	AmpC inh no detg 3.2µM, MARV entry inh inconclusive
COc1ccc(Cl)cc1C(=O)O/N=C(\N)c1ccccn1	none (no result: MARV entry inh, Lassa entry inh)
CCCC(=O)NC(c1ccco1)c1cc(Cl)c2cccnc2c1O (stereo not given)	MARV entry inh inconclusive, Lassa entry inh inconclusive
CC(=O)Oc1cc(C(=O)OCC(=O)NC23CC4CC(CC(C4)C2)C3)cc(OC(C)=O)c1OC(C)=O	AMA1 RON2 block 20µM (no result: AmpC inh no detg, MARV entry inh, AmpC detergent, Lassa entry inh)
COc1cc(CCN2C(=O)NC(c3ccccc3)C(C(C)=O)=C2C)cc(OC)c1OC (stereo not given)	none (no result: AMA1 RON2 block, AmpC inh no detg, AmpC detergent, Lassa entry inh)
Cc1ccc(OC[C@H](O)[C@H](C)NC(C)C)c2c1CCC2	MARV entry inh 16µM (no result: Lassa entry inh)
C[C@H](Cc1ccc(O)c(O)c1)[C@@H](C)Cc1ccc(O)c(O)c1	MARV entry inh 14µM, Lassa entry inh inconclusive (no result: AMA1 RON2 block, AmpC inh no detg, AmpC detergent)
Cc1ccc(S(=O)(=O)N[C@H](C(=O)N2CCC3(O)CCCCC3C2)c2ccccc2)cc1 (stereo not given in full)	none
COc1cc(C(=O)OCCCN(C)C)cc(OC)c1OC	none
COc1ccc(N2CCN(c3ncnc4scc(-c5ccc(C)cc5)c34)CC2)cc1	MARV entry inh inconclusive, Lassa entry inh 10µM
O=C1C=CCC(/C=C/c2ccccc2)O1 (stereo not given)	MARV entry inh 8.2µM, Lassa entry inh inconclusive
Clc1cccc2c1Sc1ccccc1CC2N1CCNCC1 (stereo not given)	MARV entry inh inconclusive, AmpC detergent inconclusive, Lassa entry inh 5.2µM
O=C1[C@@H]2[C@H]3[C@H](O)[C@H](O)CC(=NOC[C@@H](O)COCc4ccco4)[C@@H]3CC[C@H]2C(=O)N1Cc1ccccc1	none (no result: AMA1 RON2 block, AmpC inh no detg, AmpC detergent, Lassa entry inh)
CCCCC1(Cc2cccc([N+](=O)[O-])c2)C(=O)N(c2ccccc2)N(c2ccccc2)C1=O	MARV entry inh 16µM, Lassa entry inh inconclusive
CCN(CC)CCNC(=O)C1=C(OC)CC(N)=C(Cl)C1	none (no result: AMA1 RON2 block, AmpC inh no detg, AmpC detergent, Lassa entry inh)
CCc1ccccc1NC(=O)N1CC(CC)Oc2ccc(Cl)cc21 (stereo not given)	Lassa entry inh inconclusive (no result: AMA1 RON2 block, AmpC inh no detg, MARV entry inh)
CCN1/C(=C2\C(=O)N(C)C(=S)N2C)C=Cc2ccccc21	AMA1 RON2 block inconclusive, MARV entry inh inconclusive
FC(F)(F)c1cccc(C2NCc3ccccc3-n3cccc32)c1 (stereo not given)	MARV entry inh inconclusive, Lassa entry inh 11µM
COc1ccc(Nc2cc(Nc3cc(OC)c(OC)c(OC)c3)ncn2)cc1	MARV entry inh 16µM
O=C(N/N=C/c1ccc(O)cc1)c1cc(-c2ccc3c(c2)OCO3)n[nH]1	MARV entry inh 7.9µM, Lassa entry inh inconclusive
CC(C)(C)NCC(O)CON=C1c2ccccc2-c2ccccc21 (stereo not given)	MARV entry inh 10µM (no result: Lassa entry inh)
CCN(Cc1ccccc1)S(=O)(=O)c1ccc(-c2coc(C)n2)cc1	none (no result: AMA1 RON2 block, AmpC inh no detg, MARV entry inh)
N#Cc1c(NC(=O)CSc2nc(N)cc(=O)[nH]2)sc2c1CCCC2	MARV entry inh 10µM, Lassa entry inh inconclusive
O=C(Nc1ncc(Cc2ccccc2)s1)C1CCCO1 (stereo not given)	MARV entry inh inconclusive, AmpC detergent inconclusive, Lassa entry inh 15µM
Cc1oc(-c2ccc(Cl)cc2)nc1CS(=O)CC(=O)NCCCN1CCOCC1 (stereo not given)	none (no result: MARV entry inh, Lassa entry inh)
O=C1c2cccc3cccc(c23)C(=O)N1CCN1CCN(CC(O)COCc2ccc(Cl)cc2)CC1 (stereo not given)	AMA1 RON2 block inconclusive, MARV entry inh inconclusive, Lassa entry inh 18.4µM
Cc1[nH]nc(-c2cccnc2)c1N=NN(C)C	MARV entry inh 7.1µM, Lassa entry inh inconclusive (no result: AmpC inh no detg, AmpC detergent)
COc1cc(Cl)c(S(=O)(=O)NCCc2c(C)[nH]c3c(C)cccc23)cc1Cl	Lassa entry inh inconclusive (no result: AMA1 RON2 block, AmpC inh no detg)
O=C(O)c1cc(O)c2c(c1)[C@@H]([C@H]1c3cc(C(=O)O)cc(O)c3C(=O)c3c(O[C@@H]4O[C@H](CO)[C@@H](O)[C@H](O)[C@H]4O)cccc31)c1cccc(O[C@@H]3O[C@H](CO)[C@@H](O)[C@H](O)[C@H]3O)c1C2=O	AMA1 RON2 block 1.4µM, AmpC inh no detg 1.3µM (no result: MARV entry inh, AmpC detergent, Lassa entry inh)
C[C@H]1[C@@H](C(=O)N2CCCC2)CC(=NOCc2ccccc2)C(=NOCc2ccccc2)C[C@H]1c1ccccc1	Lassa entry inh inconclusive (no result: AMA1 RON2 block, AmpC inh no detg, AmpC detergent)
Cc1cc(C)c(S(=O)(=O)N2CCCCC2CCNC(=O)C(=O)NC2CC2)c(C)c1 (stereo not given)	MARV entry inh inconclusive, AmpC detergent inconclusive, Lassa entry inh 0.89µM
COc1ccc2cc(C(=O)C3CCCN(Cc4cccc(C)n4)C3)ccc2c1 (stereo not given)	MARV entry inh 22.4µM, Lassa entry inh inconclusive
O=C(/C=C\NCC(=O)c1ccccc1)c1ccc2ccccc2c1	none
CCc1cccc(N(C)C(N)=Nc2cccc3ccccc23)c1	MARV entry inh 11.2µM, Lassa entry inh 13µM
CCCCC#Cc1nc(NC)c2ncn([C@@H]3O[C@H](CO)[C@@H](O)[C@H]3O)c2n1	Lassa entry inh inconclusive (no result: AMA1 RON2 block, AmpC inh no detg, AmpC detergent)
COc1ccccc1NC(=O)CSc1nc2n[nH]c(C)c2c(=N)n1-c1ccccc1Cl	MARV entry inh 14.6µM, AmpC detergent inconclusive, Lassa entry inh inconclusive
